Screening data (PubChem)
KB-3-1 cytotox = KB-3-1 parental cell cytotoxicity; AID 1347075; actives 1.4% (n = 400,000); KB-3-1 viability, CellTiter-Glo ATP luminescence, 72 h; Potency, µM (highest dose often 46.1 µM), usual class: cytotoxic; note: potency is the fitted concentration of half-maximal effect; % is set by controls: 0 for no effect and ±100 for the full control effect; nearly all actives have a fitted effect of over 60% in size
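Cytotoxicity in the drug-sensitive parental line KB-3-1 was scored as loss of CellTiter-Glo luminescence following 72 h incubation with compound. Values come from curve fitting of normalized concentration-response data.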
KCNH2 3.1 inh = blocks the human KCNH2 3.1 channel isoform; activity change, % (tested at about 1.8 µM); U2OS KCNH2 3.1, thallium flux FluxOr; hits give low values; actives 0.95% (n = 340,000);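 active = maximum activity change below -70%; inconclusive = maximum activity change from -70% to -50%; inactive = maximum activity change above -50%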;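 note: thallium influx rate constant from kinetic fluorescence after stimulation buffer; % is set by controls: 0 for no effect and ±100 for the full control effect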
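FluxOr-based Tl+ influx in U2OS cells transduced with KCNH2 3.1 virus; rate constants normalized to DMSO controls.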
KB-V1 cytotox = KB-V1 MDR subline cytotoxicity; Potency, µM (titrated, usually from 46.1 µM), most hits filed as cytotoxic; actives 3.4% (n = 400,000); KB-V1 MDR cells viability, CellTiter-Glo, 72 h; note: potency is the fitted concentration of half-maximal effect; % is set by controls: 0 for no effect and ±100 for the full control effect; nearly all actives have a fitted effect of over 60% in size
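KB-V1 MDR subline cells in DMEM (phenol-red free, 10% FBS) exposed to compounds in qHTS concentration series for 72 h at 37 degrees C. Viability read by CellTiter-Glo luminescence; concentration-effect curves fitted after normalization and correction.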
KCNH2 WT inh = inhibitors of human wildtype KCNH2 potassium channel | U2OS, BacMam KCNH2, thallium flux FluxOr; hits give low values | activity change, % at 1.84 µM | actives 0.37% (n = 340,000) | AID 720551;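 active = maximum activity change below -70%; inconclusive = maximum activity change between -70% and -50%; inactive = maximum activity change above -50%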; note: % is set by controls: 0 for no effect and ±100 for the full control effect
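U2OS cells were transduced with wild-type KCNH2 virus (2.03 x 10^8 / mL) for 4 h at room temperature, then cultured overnight at 37 C. Thallium flux was read with FluxOr dye. Rate constants were normalized to DMSO controls.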
SW480 rerep = induces DNA re-replication in SW480 colon adenocarcinoma cells | actives 1.8% (n = 340,000) | Potency, µM (titrated, usually from 46.1 µM), without a hit: at the highest dose re-replication activation, actives largely listed as activators | SW480 DNA re-replication, Hoechst DNA content imaging, 48 h; note: potency is the fitted concentration of half-maximal effect; % of control where 0% means no effect; nearly all actives have a fitted effect of over 55% in size
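250 cells/well; 23 nL cpd via pin tool; 48 hr, 37 C, 5% CO2; Hoechst 40 min; imager read of total nuclear intensity, ex 405/em 500-530 nm.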
MCF10A rereplic = induces DNA re-replication in MCF 10a normal breast cells; Potency, µM (titrated, usually from 46.1 µM), for inactives: at the highest dose activity, positive = re-replication, hits mostly activators; MCF 10A DNA re-replication, Hoechst nuclear intensity, 48 h; actives 2.9% (n = 350,000); AID 624296; note: potency is the fitted concentration of half-maximal effect; % of control where 0% means no effect; nearly all actives have a fitted effect of over 50% in size
* hit, by the source's call; i = inactive; ? = inconclusive; / = not tested or not shown; ! = repeats disagree; [ ] = remark or other dose. In the library only some 7.6% were active in any assay of this set; here they are far more common. Unless noted, calls come from the whole dose curve; as a rule, active = well fitted curve in the direction sought with a large enough effect; inconclusive = small, poorly fitted or top-dose-only effect, or another doubt; inactive = no such curve, though single readings can be large; an effect the other way counts as inactive or inconclusive.

SMILES | KB-3-1 cytotox | KCNH2 3.1 inh | KB-V1 cytotox | KCNH2 WT inh | SW480 rerep | MCF10A rereplic
CCN(CC)C(=O)c1sc2nc(-c3ccc(OC)cc3)cn2c1C | i | 13.1 | 3.66µM* | -1.8 | -0.6% | 0.0%
N#CNC(=Nc1ccc(F)cc1)SCc1ccccc1 | i | 13.8 | i | / | 3.66µM* | ?
COc1ccc(-n2c(CCc3ccccc3)nnc2SCC(=O)c2ccc(Cl)cc2)cc1 | ? | -21.8 | 5.8µM* | 2.5 | 13.7% | 23.4%
CCc1ccc(NC(=O)C(=O)NCCN2CCN(Cc3ccc([N+](=O)[O-])cc3)CC2)cc1 | i | -105.5* | i | -91.5* | 2.4% | ?
CC(=O)c1sc(Nc2ccc(Oc3ccccc3)cc2)nc1C | i | / | i | / | / | /
CC#CC#Cc1cccc(=O)o1 | i | 3.7 | ? | 0.2 | 23.7% | 18.4µM*
CCCCc1nn2c(=O)cc(COC(=O)c3ccccc3NC(=O)c3cccc(C)c3)nc2s1 | i | / | i | / | / | /
COc1cccc(-c2onc3ccc(C(C)=O)cc23)c1 | i | 7.6 | i | 3.9 | -2.4% | -1.3%
CC1(C)CC(NC(=O)Cc2ccccc2)CC(C)(C)N1 | i | 7.2 | i | -1.6 | 0.6% | 6.1%
Cc1cccn2c(=O)c3cc(C(=O)NC4CCCC4)c(=N)n(CCCN4CCOCC4)c3nc12 | i | -2.4 | i | -12.1 | 1.46µM* | 99.1%
CC1CCN2c3cc(Cl)ccc3CC3(C(=O)OC(C)(C)OC3=O)C2C1 (stereo unspecified) | i | / | i | / | / | /
Cc1ccc(S(=O)(=O)N2CCCN(C)CC2)cc1 | i | 8.6 | i | -1.0 | 4.1% | ?
COc1ccc(OCCCn2cc(/C=C3/C(=N)N4C=C(C)SC4=NC3=O)c3ccccc32)cc1 | i | -21.0 | 10.3µM* | 3.1 | -7.4% | 14.9%
CCOc1ccc(CN2CCN(CCCc3ccccc3)CC2CCO)cc1 (stereo unspecified) | i | -8.2 | i | -81.5* | 21.9% | ?
COc1ccc(-c2nc(N)nc(C)c2Oc2ccccc2Br)c(O)c1 | ? | -5.1 | ? | -6.7 | ? | 14.6µM*
Cc1cccc(-n2ncc(C#N)c2N)c1 | i | 16.0 | i | 11.9 | ? | 4.5%
Cc1cccc(N2CCN(C(=O)c3csc4ccccc34)CC2C)c1 (stereo unspecified) | ? | -0.2 | 14.6µM* | 0.5 | / | ?
CC(=O)Nc1nc(-c2ccc(Br)s2)cs1 | i | -5.3 | i | 0.4 | -1.6% | 2.1%
CCOc1ccc(N/C(N)=N/c2nc(CSc3nnc(C)s3)cc(=O)[nH]2)cc1 | 0.731µM* | 6.4 | ? | 0.5 | ? | ?
Cc1cc(=O)c(C(=O)O)cn1Nc1ccc(F)cc1 | i | -84.0* | i | 17.2 | -3.0% | -2.0%
O=C(O)c1cc(-c2cccnc2)nc2ccc(Br)cc12 | i | 1.7 | i | -6.5 | 2.3% | -17.1%[9.22 µM]
CC(C)N(C(=O)[C@H]1C[C@H](CC(=O)NCC23CC4CC(CC(C4)C2)C3)C(=O)N2CCc3c([nH]c4ccc(Cl)cc34)[C@]12C)C(C)C | ? | 6.8 | ? | -5.0 | ? | 5.5%
Fc1cccc(Nc2nc(N3CCOCC3)nc(N3CCOCC3)n2)c1 | ? | -4.7 | i | -6.1 | ? | 23.1µM*
CC(C)(C)OC(=O)COc1cc(OCC(=O)OC(C)(C)C)c2c(=O)cc(-c3ccccc3)oc2c1 | i | 7.4 | 20.6µM* | -0.6 | -3.0% | 6.6%
O=C(CSc1nnc2scc(-c3ccc(Cl)cc3)n12)Nc1ccccc1F | i | / | i | / | / | /
SMILES | KB-3-1 cytotox | KCNH2 3.1 inh | KB-V1 cytotox | KCNH2 WT inh | SW480 rerep | MCF10A rereplic
Cc1ccc2c(/C=C/c3ccc(N(C)C)cc3)ccnc2c1C | i | / | ? | / | / | /
O=S(=O)(Nc1cccc(Cl)c1)c1ccc2oc(=S)[nH]c2c1 | i | 13.3 | i | 1.2 | 15.7% | -20.4%
COc1ccc(-n2c(O)c(C=Nc3ccccc3)c3ccccc3c2=O)cc1 | ? | 5.3 | i | 2.5 | ? | ?
CCOC(=O)c1cc(-c2ccc(C)cc2)n(CCC(=O)N2CCN(c3ccccn3)CC2)c1C | ? | -10.1 | 1.16µM* | -1.0 | 4.3% | ?
CCN(C(=O)COC(=O)CNC(=O)c1ccc(C)c(C)c1)C1CCS(=O)(=O)C1 (stereo unspecified) | i | 0.4 | i | 1.7 | -11.8% | -3.0%
Cc1cccc(NC(=O)c2cccc(S(=O)(=O)Nc3c(C)n(C)n(-c4ccccc4)c3=O)c2)c1 | i | 2.0 | 14.6µM* | -7.3 | -1.9% | 0.5%
O=C(CCC(=O)Nc1cccnc1)Nc1cccnc1 | i | 7.1 | i | -1.2 | -0.5% | 1.7%
CCOC(=O)c1cnc(SCc2nc(N)nc(Nc3ccc(F)cc3)n2)nc1N | ? | -17.8 | ? | 15.4 | ? | 3.66µM*
CCOc1ccc(S(=O)(=O)N2CCOCC2)cc1NC(=O)CSCC(=O)Nc1ccc(C)cc1 | i | -0.9 | i | -11.1 | 0.9% | -1.9%
COc1c(C)cc(C(O)c2ncc(-c3ccccc3C(F)(F)F)[nH]2)cc1C (stereo unspecified) | i | / | 18.4µM* | / | / | /
CC(C)C(NS(=O)(=O)c1cccc(C(F)(F)F)c1)C(=O)N1CCc2ccccc2C1 (stereo unspecified) | i | 10.4 | i | -3.6 | -7.8% | ?
C[C@@H](C(=O)NCCc1c[nH]c2ccccc12)[C@H]1C[C@]1(C)[C@H](NC(=O)OCc1ccccc1)c1ccccc1 | 16.4µM* | 12.3 | i | -1.3 | 14.6µM* | -4.5%
COc1cccc(NC(=O)c2cc(-c3ccco3)nc3ccccc23)c1 | i | 3.7 | ? | -7.4 | 23.3% | 2.6%
CCOC(=O)c1cc(C#N)c(Oc2cccc(C(F)(F)F)c2)nc1-c1ccccc1 | i | -10.4 | i | -1.2 | 5.9% | ?
O=C(/C=C/c1ccccc1)Nc1cccc(S(=O)(=O)Nc2ccccc2F)c1 | i | -1.6 | 9.2µM*! | 1.9 | 10.5% | ?
COc1ccc(CC(=O)Oc2ccc(F)cc2)cc1 | i | 0.4 | ? | 19.1 | 6.4% | 0.651µM*
COc1ccc(C(=O)/C=C/c2cc(C(=O)O)cc3c2OCOC3)c(O)c1 | i | -1.7 | i | 0.1 | 3.3% | 18.4µM*
Cc1ccc(OCC(=O)NC(=S)Nc2cccc(NC(=O)c3ccc(Cl)cc3Cl)c2)cc1 | i | -28.9 | ? | 6.9 | -7.2% | 22.3%
N#Cc1cccc(OC2=NS(=O)(=O)c3ccccc32)c1 | i | / | ? | / | / | /
Cc1ccc(C(=O)C2CCOC(C)(C)C2)cc1 (stereo unspecified) | i | -5.7 | i | -6.0 | 1.5% | -3.5%
